# Results taken from article PMC7862700, “An all-to-all approach to the identification of sequence-specific readers for epigenetic DNA modifications on cytosine”.
# Key:
# Assay in all cases: DAPPL (digital affinity profiling via proximity ligation, sequencing); 10 mM Tris-HCl pH 7.5, 50 mM NaCl, 1 mM DTT, 4% glycerol, room temperature, 30 min; GST-TFs on glutathione beads, 16-mer random dsDNA library, 0.1% formaldehyde crosslink after washing; high values mean tight binding
# FLI1 = biological target: T1, FLI1 (Homo sapiens, UniProt Q01543 1-452); conditions: protein: recombinant; tags: N-terminal GST; dsDNA, one strand shown
# T1 sequence: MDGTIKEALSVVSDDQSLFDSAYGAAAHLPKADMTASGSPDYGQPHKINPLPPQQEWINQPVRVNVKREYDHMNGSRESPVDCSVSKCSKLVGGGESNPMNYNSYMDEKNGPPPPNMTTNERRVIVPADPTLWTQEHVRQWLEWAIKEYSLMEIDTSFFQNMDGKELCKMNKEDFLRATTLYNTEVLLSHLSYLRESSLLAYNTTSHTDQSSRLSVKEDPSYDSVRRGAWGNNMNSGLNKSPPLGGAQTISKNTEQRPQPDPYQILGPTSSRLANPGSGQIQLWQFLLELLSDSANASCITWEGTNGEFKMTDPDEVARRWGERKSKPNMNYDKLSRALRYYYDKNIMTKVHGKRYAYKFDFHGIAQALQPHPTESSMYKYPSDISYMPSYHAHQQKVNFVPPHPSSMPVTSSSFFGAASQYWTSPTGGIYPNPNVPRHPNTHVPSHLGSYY
# How it was run: (§1)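 Yeast served to express human transcription factors as GST fusions, which were then captured on glutathione beads and labelled with DNA barcodes. Pooled with a tag-only sample, they were incubated with 200 nmole of a 16-mer random double-stranded DNA library for 30 min at room temperature in Tris/NaCl/DTT/glycerol buffer, washed, crosslinked with 0.1% formaldehyde, ligated by proximity, amplified by PCR and sequenced. Dividing each hexamer's read frequency for a factor by its frequency for the tag-only sample gives the binding signal.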
# ELK1 = biological target: T2, ELK1 (Homo sapiens, UniProt P19419 1-428); conditions: protein: recombinant; tags: N-terminal GST; dsDNA, one strand shown
# T2 sequence: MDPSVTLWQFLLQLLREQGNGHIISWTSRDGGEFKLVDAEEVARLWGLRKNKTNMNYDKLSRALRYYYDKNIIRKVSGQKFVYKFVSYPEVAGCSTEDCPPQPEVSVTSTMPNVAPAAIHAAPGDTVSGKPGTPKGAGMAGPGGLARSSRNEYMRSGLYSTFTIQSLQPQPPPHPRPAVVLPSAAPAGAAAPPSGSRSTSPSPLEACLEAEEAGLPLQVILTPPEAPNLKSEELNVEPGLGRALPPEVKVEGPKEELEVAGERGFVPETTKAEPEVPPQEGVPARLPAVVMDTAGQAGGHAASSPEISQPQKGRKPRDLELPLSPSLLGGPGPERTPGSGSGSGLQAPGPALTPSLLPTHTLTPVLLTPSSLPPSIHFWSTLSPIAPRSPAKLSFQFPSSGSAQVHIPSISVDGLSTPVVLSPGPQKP
# How it was run: as §1
# GABPA = biological target: T3, GABPA (Homo sapiens, UniProt Q06546 1-454); conditions: protein: recombinant; tags: N-terminal GST; dsDNA, one strand shown
# T3 sequence: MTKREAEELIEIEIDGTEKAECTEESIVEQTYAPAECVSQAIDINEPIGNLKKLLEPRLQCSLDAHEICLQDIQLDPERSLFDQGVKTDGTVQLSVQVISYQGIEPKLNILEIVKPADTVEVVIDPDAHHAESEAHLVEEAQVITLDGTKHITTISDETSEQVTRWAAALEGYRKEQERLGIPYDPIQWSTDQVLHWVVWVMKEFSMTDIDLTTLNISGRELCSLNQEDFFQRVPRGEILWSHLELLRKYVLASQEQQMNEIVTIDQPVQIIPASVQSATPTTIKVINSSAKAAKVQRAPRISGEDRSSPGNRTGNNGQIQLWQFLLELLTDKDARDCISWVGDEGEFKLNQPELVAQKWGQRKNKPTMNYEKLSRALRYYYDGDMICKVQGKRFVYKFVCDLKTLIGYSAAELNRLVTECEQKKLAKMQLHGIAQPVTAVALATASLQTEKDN
# How it was run: as §1
# ERG = biological target: T4, ERG (Homo sapiens, UniProt P11308 1-479); conditions: protein: recombinant; tags: N-terminal GST; dsDNA, one strand shown
# T4 sequence: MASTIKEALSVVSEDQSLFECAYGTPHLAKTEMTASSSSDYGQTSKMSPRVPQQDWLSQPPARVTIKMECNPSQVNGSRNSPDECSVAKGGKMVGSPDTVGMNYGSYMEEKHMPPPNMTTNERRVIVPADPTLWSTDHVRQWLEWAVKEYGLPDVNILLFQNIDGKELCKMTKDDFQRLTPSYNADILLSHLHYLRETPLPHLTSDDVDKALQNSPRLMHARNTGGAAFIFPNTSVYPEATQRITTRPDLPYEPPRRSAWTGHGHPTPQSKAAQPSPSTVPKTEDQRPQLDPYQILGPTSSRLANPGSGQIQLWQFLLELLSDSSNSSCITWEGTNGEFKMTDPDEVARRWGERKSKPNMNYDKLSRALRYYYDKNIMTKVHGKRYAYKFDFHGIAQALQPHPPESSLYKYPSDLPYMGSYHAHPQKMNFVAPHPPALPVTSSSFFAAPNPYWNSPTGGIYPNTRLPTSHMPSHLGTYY
# How it was run: as §1
# ELF1 = ELF1 (Homo sapiens, UniProt P32519 1-619); conditions: protein: recombinant; tags: N-terminal GST; dsDNA, one strand shown
# Sequence of ELF1 (P32519 whole entry): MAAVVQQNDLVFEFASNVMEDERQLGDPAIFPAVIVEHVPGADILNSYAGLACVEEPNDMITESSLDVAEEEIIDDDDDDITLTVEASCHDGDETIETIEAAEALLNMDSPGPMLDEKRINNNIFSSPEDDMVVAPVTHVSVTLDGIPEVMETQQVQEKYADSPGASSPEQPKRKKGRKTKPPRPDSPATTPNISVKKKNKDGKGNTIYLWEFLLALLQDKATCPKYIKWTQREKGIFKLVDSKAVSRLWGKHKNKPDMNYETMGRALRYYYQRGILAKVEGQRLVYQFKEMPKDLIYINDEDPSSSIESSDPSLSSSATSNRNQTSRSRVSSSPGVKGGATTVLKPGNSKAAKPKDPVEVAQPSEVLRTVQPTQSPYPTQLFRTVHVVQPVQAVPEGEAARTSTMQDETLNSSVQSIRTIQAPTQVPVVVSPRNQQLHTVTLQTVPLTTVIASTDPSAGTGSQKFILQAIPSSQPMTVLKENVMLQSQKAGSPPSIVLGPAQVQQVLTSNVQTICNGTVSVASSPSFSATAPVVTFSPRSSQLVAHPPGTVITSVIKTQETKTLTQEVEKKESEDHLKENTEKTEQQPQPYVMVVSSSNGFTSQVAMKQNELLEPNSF
# How it was run: as §1
# EHF = biological target: T5, EHF (Homo sapiens, UniProt Q9NZC4 1-300); conditions: protein: recombinant; tags: N-terminal GST; dsDNA, one strand shown
# T5 sequence: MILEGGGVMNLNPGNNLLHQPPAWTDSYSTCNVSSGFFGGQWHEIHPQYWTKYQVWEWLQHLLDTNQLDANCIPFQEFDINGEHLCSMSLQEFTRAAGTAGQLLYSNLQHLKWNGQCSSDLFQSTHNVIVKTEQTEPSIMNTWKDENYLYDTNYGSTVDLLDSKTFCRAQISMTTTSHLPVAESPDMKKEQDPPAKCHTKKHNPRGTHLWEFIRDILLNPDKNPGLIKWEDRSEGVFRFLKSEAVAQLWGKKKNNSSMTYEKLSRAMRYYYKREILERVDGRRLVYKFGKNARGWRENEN
# How it was run: as §1
# SPI1 = SPI1 (Homo sapiens, UniProt P17947 1-270); conditions: protein: recombinant; tags: N-terminal GST; dsDNA, one strand shown
# How it was run: as §1
# SPIB = SPIB (Homo sapiens, UniProt Q01892 1-262); conditions: protein: recombinant; tags: N-terminal GST; dsDNA, one strand shown
# Sequence of SPIB (Q01892 whole entry): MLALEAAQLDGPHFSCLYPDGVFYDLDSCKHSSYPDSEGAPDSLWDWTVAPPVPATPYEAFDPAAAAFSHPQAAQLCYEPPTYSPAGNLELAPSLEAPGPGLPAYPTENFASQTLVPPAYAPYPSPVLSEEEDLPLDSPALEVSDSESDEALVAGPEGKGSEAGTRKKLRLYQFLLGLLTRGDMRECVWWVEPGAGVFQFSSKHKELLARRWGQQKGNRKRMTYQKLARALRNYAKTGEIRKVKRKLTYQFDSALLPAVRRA
# How it was run: as §1
# ELK3 = biological target: T6, ELK3 (Homo sapiens, UniProt P41970 1-407); conditions: protein: recombinant; tags: N-terminal GST; dsDNA, one strand shown
# T6 sequence: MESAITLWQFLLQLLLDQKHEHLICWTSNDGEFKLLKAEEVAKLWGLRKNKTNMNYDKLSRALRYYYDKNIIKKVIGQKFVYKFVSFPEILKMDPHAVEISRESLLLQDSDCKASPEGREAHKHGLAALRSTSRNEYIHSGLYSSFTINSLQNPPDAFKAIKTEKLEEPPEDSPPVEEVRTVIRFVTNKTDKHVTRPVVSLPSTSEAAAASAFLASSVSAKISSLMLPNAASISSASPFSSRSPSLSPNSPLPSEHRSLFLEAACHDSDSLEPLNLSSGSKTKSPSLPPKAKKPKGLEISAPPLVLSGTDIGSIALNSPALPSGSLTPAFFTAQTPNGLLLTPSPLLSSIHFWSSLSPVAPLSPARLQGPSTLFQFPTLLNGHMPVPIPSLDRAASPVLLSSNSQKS
# How it was run: as §1
# FEV = biological target: T7, FEV (Homo sapiens, UniProt Q99581 1-238); conditions: protein: recombinant; tags: N-terminal GST; dsDNA, one strand shown
# T7 sequence: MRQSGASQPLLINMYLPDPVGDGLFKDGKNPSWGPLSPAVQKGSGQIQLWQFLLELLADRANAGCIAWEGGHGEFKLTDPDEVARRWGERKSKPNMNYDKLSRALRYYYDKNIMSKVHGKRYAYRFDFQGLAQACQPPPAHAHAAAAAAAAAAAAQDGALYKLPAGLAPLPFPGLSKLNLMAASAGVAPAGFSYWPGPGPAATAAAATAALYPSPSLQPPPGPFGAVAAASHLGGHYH
# How it was run: as §1
# ETV5 = ETV5 (Homo sapiens, UniProt P41161 1-510); conditions: protein: recombinant; tags: N-terminal GST; dsDNA, one strand shown
# Sequence of ETV5 (P41161 whole entry): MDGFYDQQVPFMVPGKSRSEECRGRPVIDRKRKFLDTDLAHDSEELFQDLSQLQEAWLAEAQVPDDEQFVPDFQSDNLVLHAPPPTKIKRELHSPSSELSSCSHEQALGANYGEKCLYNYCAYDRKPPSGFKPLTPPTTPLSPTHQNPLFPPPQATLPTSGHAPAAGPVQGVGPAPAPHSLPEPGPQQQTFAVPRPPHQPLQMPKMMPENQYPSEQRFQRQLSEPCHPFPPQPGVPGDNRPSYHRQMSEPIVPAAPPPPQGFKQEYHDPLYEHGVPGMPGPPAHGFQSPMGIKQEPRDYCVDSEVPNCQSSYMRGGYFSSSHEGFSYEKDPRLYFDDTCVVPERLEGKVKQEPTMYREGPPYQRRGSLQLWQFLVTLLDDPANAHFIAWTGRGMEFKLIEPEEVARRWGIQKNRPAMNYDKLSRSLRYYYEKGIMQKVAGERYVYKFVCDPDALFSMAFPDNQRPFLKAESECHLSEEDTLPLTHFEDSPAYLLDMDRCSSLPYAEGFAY
# How it was run: as §1
# HSF1 = HSF1 (Homo sapiens, UniProt Q00613 1-529); conditions: protein: recombinant; tags: N-terminal GST; chain copies: 3; dsDNA, one strand shown
# Sequence of HSF1 (Q00613 whole entry): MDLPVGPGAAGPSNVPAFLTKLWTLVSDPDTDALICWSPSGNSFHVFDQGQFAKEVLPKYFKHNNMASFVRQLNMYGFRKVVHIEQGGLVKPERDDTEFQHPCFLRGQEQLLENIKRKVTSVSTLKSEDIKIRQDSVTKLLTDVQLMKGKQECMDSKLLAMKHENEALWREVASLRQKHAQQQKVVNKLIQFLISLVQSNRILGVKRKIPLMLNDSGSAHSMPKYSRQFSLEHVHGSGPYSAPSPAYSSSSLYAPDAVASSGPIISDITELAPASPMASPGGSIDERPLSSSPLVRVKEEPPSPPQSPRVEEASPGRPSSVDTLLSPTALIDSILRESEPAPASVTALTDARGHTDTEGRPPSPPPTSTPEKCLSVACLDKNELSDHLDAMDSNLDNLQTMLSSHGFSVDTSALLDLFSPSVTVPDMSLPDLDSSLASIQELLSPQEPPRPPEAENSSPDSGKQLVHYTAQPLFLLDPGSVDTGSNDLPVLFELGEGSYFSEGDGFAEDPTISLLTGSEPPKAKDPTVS
# How it was run: as §1
# SPIC = biological target: T8, SPIC (Homo sapiens, UniProt Q8N5J4 1-248); conditions: protein: recombinant; tags: N-terminal GST; dsDNA, one strand shown
# T8 sequence: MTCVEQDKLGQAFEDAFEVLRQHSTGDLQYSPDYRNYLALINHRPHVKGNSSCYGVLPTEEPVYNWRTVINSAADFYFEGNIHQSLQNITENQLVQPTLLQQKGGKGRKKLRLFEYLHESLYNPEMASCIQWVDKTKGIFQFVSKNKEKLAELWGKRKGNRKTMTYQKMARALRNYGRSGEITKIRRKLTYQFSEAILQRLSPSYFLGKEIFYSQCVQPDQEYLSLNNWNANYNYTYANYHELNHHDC
# How it was run: as §1
# ELF4 = ELF4 (Homo sapiens, UniProt Q99607 1-663); conditions: protein: recombinant; tags: N-terminal GST; dsDNA, one strand shown
# Sequence of ELF4 (Q99607 whole entry): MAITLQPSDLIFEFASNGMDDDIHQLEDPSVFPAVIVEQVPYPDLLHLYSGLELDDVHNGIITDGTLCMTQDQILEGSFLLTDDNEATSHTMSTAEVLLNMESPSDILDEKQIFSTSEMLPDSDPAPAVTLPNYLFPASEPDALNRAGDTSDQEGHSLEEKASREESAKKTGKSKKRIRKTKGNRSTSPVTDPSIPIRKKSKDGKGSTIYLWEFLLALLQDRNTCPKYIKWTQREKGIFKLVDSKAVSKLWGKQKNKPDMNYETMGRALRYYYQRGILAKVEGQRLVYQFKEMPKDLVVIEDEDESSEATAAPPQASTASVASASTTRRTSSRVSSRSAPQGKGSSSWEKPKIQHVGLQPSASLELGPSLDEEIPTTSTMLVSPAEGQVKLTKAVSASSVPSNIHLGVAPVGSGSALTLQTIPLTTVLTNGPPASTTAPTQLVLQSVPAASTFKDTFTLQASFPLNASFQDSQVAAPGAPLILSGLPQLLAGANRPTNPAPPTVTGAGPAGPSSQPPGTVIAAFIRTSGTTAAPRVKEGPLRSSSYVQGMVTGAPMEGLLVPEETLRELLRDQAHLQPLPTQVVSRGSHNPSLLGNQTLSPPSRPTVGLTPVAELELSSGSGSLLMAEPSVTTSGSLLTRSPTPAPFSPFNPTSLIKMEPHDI
# How it was run: as §1
# ELK4 = biological target: T9, ELK4 (Homo sapiens, UniProt P28324-2 1-405); conditions: protein: recombinant; tags: N-terminal GST; dsDNA, one strand shown
# T9 sequence: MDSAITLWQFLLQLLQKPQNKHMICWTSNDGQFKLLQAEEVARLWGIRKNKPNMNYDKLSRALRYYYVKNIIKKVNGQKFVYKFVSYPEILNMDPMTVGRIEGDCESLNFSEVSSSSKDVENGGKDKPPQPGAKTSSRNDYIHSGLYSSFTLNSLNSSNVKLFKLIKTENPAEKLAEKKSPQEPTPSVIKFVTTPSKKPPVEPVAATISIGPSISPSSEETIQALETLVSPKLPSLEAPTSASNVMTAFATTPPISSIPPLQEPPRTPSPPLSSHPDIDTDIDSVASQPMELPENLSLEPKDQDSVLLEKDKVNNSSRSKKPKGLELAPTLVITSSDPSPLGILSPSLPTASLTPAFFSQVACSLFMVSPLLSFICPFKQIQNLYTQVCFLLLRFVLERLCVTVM
# How it was run: as §1
# ETV2 = biological target: T10, ETV2 (Homo sapiens, UniProt O00321 1-342); conditions: protein: recombinant; tags: N-terminal GST; dsDNA, one strand shown
# T10 sequence: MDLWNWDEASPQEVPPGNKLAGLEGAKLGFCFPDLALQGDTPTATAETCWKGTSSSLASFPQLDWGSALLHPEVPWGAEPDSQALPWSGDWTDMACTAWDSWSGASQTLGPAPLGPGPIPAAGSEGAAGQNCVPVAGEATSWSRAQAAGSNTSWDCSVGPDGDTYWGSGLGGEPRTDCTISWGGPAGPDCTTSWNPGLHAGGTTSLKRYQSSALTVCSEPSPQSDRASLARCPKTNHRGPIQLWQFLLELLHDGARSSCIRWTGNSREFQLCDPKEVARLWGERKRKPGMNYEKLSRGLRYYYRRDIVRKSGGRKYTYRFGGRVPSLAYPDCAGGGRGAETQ
# How it was run: as §1
# ELF3 = biological target: T11, ELF3 (Homo sapiens, UniProt P78545 1-371); conditions: protein: recombinant; tags: N-terminal GST; dsDNA, one strand shown
# T11 sequence: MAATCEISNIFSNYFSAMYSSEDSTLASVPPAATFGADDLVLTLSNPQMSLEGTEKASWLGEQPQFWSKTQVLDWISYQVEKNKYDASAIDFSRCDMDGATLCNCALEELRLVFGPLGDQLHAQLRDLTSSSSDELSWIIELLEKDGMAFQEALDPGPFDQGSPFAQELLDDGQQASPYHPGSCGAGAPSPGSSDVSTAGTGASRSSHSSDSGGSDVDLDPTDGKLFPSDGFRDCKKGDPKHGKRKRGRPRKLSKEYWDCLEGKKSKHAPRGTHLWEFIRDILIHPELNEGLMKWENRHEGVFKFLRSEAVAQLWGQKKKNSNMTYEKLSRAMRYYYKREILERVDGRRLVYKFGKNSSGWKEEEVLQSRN
# How it was run: as §1
# CRX = CRX (Homo sapiens, UniProt O43186 1-299); conditions: protein: recombinant; tags: N-terminal GST; dsDNA, one strand shown
# Sequence of CRX (O43186 whole entry): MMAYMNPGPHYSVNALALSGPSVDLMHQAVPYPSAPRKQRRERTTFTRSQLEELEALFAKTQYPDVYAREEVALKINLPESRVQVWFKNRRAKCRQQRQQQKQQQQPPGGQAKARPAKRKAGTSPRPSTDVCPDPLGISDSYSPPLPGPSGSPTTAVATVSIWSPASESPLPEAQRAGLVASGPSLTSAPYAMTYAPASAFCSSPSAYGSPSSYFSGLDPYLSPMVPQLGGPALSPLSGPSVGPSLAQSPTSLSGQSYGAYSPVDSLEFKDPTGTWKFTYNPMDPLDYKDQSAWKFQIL
# How it was run: as §1
# ETV1 = ETV1 (Homo sapiens, UniProt P50549 1-477); conditions: protein: recombinant; tags: N-terminal GST; dsDNA, one strand shown
# Sequence of ETV1 (P50549 whole entry): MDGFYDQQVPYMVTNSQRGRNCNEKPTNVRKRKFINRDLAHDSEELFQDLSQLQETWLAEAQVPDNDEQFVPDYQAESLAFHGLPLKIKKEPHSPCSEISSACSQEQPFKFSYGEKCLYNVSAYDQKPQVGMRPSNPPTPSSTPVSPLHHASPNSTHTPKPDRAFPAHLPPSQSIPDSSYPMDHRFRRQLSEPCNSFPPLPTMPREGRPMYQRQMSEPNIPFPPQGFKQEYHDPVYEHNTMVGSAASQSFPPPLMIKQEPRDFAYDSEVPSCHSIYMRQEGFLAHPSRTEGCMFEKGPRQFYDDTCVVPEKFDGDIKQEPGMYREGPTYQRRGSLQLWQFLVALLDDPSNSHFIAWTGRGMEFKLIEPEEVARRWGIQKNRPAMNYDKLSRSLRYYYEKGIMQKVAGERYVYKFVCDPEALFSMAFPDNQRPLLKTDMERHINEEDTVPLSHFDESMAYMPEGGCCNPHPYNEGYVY
# How it was run: as §1
sequence,measurement,setting,value
TATTAT,binding signal,FLI1,"1.3 fold enrichment (6-mer frequency, TF over GST control)"
same,binding signal,ELK1,"1.27 fold enrichment (6-mer frequency, TF over GST control)"
same,binding signal,GABPA,"1.21 fold enrichment (6-mer frequency, TF over GST control)"
same,binding signal,ERG,"1.25 fold enrichment (6-mer frequency, TF over GST control)"
same,binding signal,ELF1,"1.25 fold enrichment (6-mer frequency, TF over GST control)"
same,binding signal,EHF,"1.25 fold enrichment (6-mer frequency, TF over GST control)"
same,binding signal,SPI1,"1.2 fold enrichment (6-mer frequency, TF over GST control)"
same,binding signal,SPIB,"1.24 fold enrichment (6-mer frequency, TF over GST control)"
same,binding signal,ELK3,"1.12 fold enrichment (6-mer frequency, TF over GST control)"
same,binding signal,FEV,"1.12 fold enrichment (6-mer frequency, TF over GST control)"
same,binding signal,ETV5,"1.3 fold enrichment (6-mer frequency, TF over GST control)"
same,binding signal,HSF1,"1.69 fold enrichment (6-mer frequency, TF over GST control)"
same,binding signal,SPIC,"1.35 fold enrichment (6-mer frequency, TF over GST control)"
same,binding signal,ELF4,"1.27 fold enrichment (6-mer frequency, TF over GST control)"
same,binding signal,ELK4,"1.35 fold enrichment (6-mer frequency, TF over GST control)"
same,binding signal,ETV2,"1.32 fold enrichment (6-mer frequency, TF over GST control)"
same,binding signal,ELF3,"1.3 fold enrichment (6-mer frequency, TF over GST control)"
same,binding signal,CRX,"2.4 fold enrichment (6-mer frequency, TF over GST control)"
same,binding signal,ETV1,"1.26 fold enrichment (6-mer frequency, TF over GST control)"
